Laboratory results reported in PubChem BioAssay (Tox21).
Records with an inconclusive call do not appear. Activity calls are given as the source filed them. Unless noted, calls come from the whole dose curve; as a rule, active = well fitted curve in the direction sought with a large enough effect in the repeat runs; inconclusive = weak or mixed curves; inactive = no such curve, though single readings can be large; an effect the other way counts as inactive or inconclusive.

Key:
[1] = qHTS assay to identify small molecule antagonists of the estrogen receptor beta (ER-beta) signaling pathway - cell viability counter screen (AID 1259382);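 note: HEK293T cells carrying ER-beta-UAS-bla reporter stimulated with estradiol; series mostly up to about 92 µM; nearly all actives have a fitted effect of over 55% in size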
Method in brief: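 Cytotoxicity counter screen multiplexed with the beta-lactamase antagonist assay: GripTite HEK293T ER-beta-bla cells were treated 16 hr with test chemicals in the presence of 1nM 17-beta-estradiol, and viability was measured by CellTiter-Glo.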

[2] = qHTS assay to identify small molecule agonists or antagonists of the thyroid stimulating hormone receptor (TSHR) signaling pathway - wild type cell line counter screen (AID 1259384; calls by dose curve)
Method in brief: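 Wild-type Hek293 cells, 800/well, 18 h at 37C, then compound with Ro20-1724 for 30 min RT. cAMP by HTRF (cAMP-d2/anti-cAMP cryptate), 1 h RT, fluorescence read. 15 concentrations, triplicates.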

[3] = biological target: Thyrotropin receptor (Homo sapiens) (UniProt P16473); experiment: qHTS assay to identify small molecule antagonists of the thyroid stimulating hormone receptor (TSHR) signaling pathway (AID 1259385; calls by dose curve; note: nearly all actives have a fitted effect of over 20% in size)
Method in brief: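 TSHR-HEK293 cells (800/well) plated 18 h, then compounds with Ro20-1724 and TSH at 1.5 ng/mL final, 30 min at room temperature. cAMP quantified by HTRF (cAMP-d2/anti-cAMP-cryptate, 1 h); 15 concentrations in triplicate.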

[4] = qHTS assay to identify small molecule agonists of the estrogen receptor alpha (ER-alpha) signaling pathway in the presence of an antagonist - cell viability counter screen (AID 1259386);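 note: series mostly up to about 92 µM; cells exposed to compounds for 22 h at 37 °C before the viability read; nearly all actives have a fitted effect of over 30% in size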
Method in brief: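 Cytotoxicity was measured in parallel with the ERE-luciferase agonist screen, in the same wells. The cells were VM7Luc4E2, which endogenously express ER-alpha, and treatment was with compounds plus 10.0nM ICI-182,780 for 22hr.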

[5] = biological target: Progesterone receptor (Homo sapiens) (UniProt P06401); experiment: qHTS assay to identify small molecule agonists of the progesterone receptor (PR) signaling pathway (AID 1346784; calls by dose curve; note: nearly all actives have a fitted effect of over 30% in size)
Method in brief: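 Compounds were tested for PR agonism in HEK 293T cells bearing a beta-lactamase gene under UAS control. Treatment lasted 16 hr at 37C; signal came from fluorescence of a FRET substrate.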

[6] = biological target: Progesterone receptor (Homo sapiens) (UniProt P06401); experiment: qHTS assay to identify small molecule antagonists of the progesterone receptor (PR) signaling pathway (AID 1346795; active = well fitted inhibition curve with a large enough effect in the signal ratio in the repeat runs, not every such curve was filed as active; the % refers to the signal ratio)
Method in brief: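 In HEK293T cells bearing the PR-UAS-bla reporter, compound effects on promegestone-driven (1 nM) beta-lactamase expression are assessed after 16 hr using a fluorescent FRET substrate incubated 2 hr at room temperature.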

[7] = qHTS assay to identify small molecule antagonists of the progesterone receptor (PR) signaling pathway - cell viability counter screen (AID 1346798); note: series mostly up to about 92 µM; nearly all actives have a fitted effect of over 50% in size
Method in brief: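 Following a 4 hr attachment, PR-UAS-bla HEK293T cells in charcoal-stripped FBS medium were exposed to compounds with R5020 for 16 hr; CellTiter-Glo was added and luminescence read after 30 min at room temperature.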

[8] = qHTS assay to identify small molecule agonists of the progesterone receptor (PR) signaling pathway - cell viability counter screen (AID 1346799; calls by dose curve; note: nearly all actives have a fitted effect of over 45% in size)
Method in brief: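 Here, 3,000 PR-UAS-bla HEK293T cells per well were treated with compounds for 16 hr after a 6 hr preincubation at 37C and 5% CO2; cell viability is the CellTiter-Glo luminescence signal.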

[9] = qHTS assay to identify small molecule antagonists of the TGF-beta/Smad signaling pathway - cell viability counter screen (AID 1346824); note: nearly all actives have a fitted effect of over 50% in size
Method in brief: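 SBE-bla HEK 293T cells, incubated overnight, then compound plus 0.25 ng/mL TGF-beta1 (stock added) for 5 hr at 37 C. Viability was read in the same wells by CellTiter-Glo luminescence after 30 min at room temperature.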

[10] = qHTS assay to identify small molecule agonists of the TGF-beta/Smad signaling pathway - cell viability counter screen (AID 1346829); note: top concentration of the series differs between compounds; nearly all actives have a fitted effect of over 45% in size
Method in brief: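 Here the cytotoxicity of library compounds is measured in SBE-bla HEK 293T cells treated for 5 hr, using CellTiter-Glo added to wells already read for the beta-lactamase reporter.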

[11] = qHTS assay to identify small molecule agonists of the TGF-beta/Smad signaling pathway (AID 1346859; active = well fitted activation curve with a large enough effect in the signal ratio in the repeat runs, not every such curve was filed as active; the % refers to the signal ratio; note: series mostly up to about 77 µM)
Method in brief: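 Each well held 4,000 SBE-bla HEK 293T cells incubated overnight before compound addition; 5 hr later the cleavable FRET substrate went on for 2 hr at room temperature, and fluorescence was read at two emissions.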

[12] = biological target: Thyrotropin-releasing hormone receptor (Homo sapiens) (UniProt P34981); experiment: qHTS assay to identify small molecule antagonists of the thyrotropin-releasing hormone receptor (TRHR) signaling pathway (AID 1346877; active = well fitted inhibition curve with a large enough effect in the repeat runs, not every such curve was filed as active; note: series mostly up to about 51 µM)
Method in brief: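 Antagonism is measured as suppression of the calcium response to 1 nM TRH in TRHR-HEK293 cells that have been dye-loaded for 2 h at 37 °C after overnight plating. Each compound is tested at 15 concentrations in triplicate.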

[13] = biological target: Thyrotropin-releasing hormone receptor (Homo sapiens) (UniProt P34981); experiment: qHTS assay to identify small molecule agonists of the thyrotropin-releasing hormone receptor (TRHR) signaling pathway (AID 1346891; calls by dose curve; note: series mostly up to about 58 µM)
Method in brief: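 Screening of agonists relied on calcium signalling in HEK293 cells expressing human TRHR: dye loading 2 h at 37 °C preceded compound addition and a 3-min fluorescence time course.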

[14] = Human pregnane X receptor (PXR) small molecule agonists, qHTS cell viability counter screen (AID 1346977); note: nearly all actives have a fitted effect of over 50% in size
Method in brief: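 Tox21 qHTS format; PXR-Luc HepG2, 2,000/well, charcoal-stripped FBS 5%. Cpd exposure 24hr. Read: CellTiter-Fluor fluorescence, multiplexed with luciferase.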

[15] = Caspase-3/7 induction in HepG2 cells by small molecules, qHTS assay (AID 1346978); note: nearly all actives have a fitted effect of over 15% in size
Method in brief: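 Wild-type HepG2 cells, 2,000/well, settled 5 hr at 37 C and 5% CO2, then compound-treated for 17 hr; caspase-3/7 activity read by luminescent Caspase-Glo 3/7 after 30 min at room temperature.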

[16] = Caspase-3/7 induction in CHO-K1 cells by small molecules, qHTS cell viability counter screen (AID 1346979); note: nearly all actives have a fitted effect of over 35% in size
Method in brief: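 CellTiter-Fluor viability check, qHTS format: wild-type CHO-K1, 16hr compound treatment, 1hr reagent incubation, fluorescence read.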

[17] = Caspase-3/7 induction in CHO-K1 cells by small molecules, qHTS assay (AID 1346980); note: nearly all actives have a fitted effect of over 15% in size
Method in brief: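 Wild-type CHO-K1 cells exposed to compounds for 17hr at 37 C, 5% CO2. Caspase-3/7 activity then measured by Caspase-Glo 3/7 luminescence after 30min at room temperature.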

[18] = Caspase-3/7 induction in HepG2 cells by small molecules, qHTS cell viability counter screen (AID 1346981); note: series mostly up to about 92 µM; nearly all actives have a fitted effect of over 30% in size
Method in brief: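 Cell viability is measured as a cytotoxicity counter screen alongside the Caspase-Glo 3/7 readout in identical wells. Wild-type HepG2 cells are treated with test compounds for 16 hr at 37 C before CellTiter-Fluor addition and a 1-hr incubation.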

[19] = biological target: Nuclear receptor subfamily 1 group I member 2 (Homo sapiens) (UniProt O75469); experiment: Human pregnane X receptor (PXR) small molecule agonists, qHTS assay (AID 1346982); note: nearly all actives have a fitted effect of over 35% in size
Method in brief: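 Cells: HepG2 stably carrying PXR-Luc. Medium held 5% charcoal-stripped FBS. Compounds in DMSO added after 5 hr plating, incubated 24 hr, then luminescence quantified with ONE-Glo.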

[20] = biological target: Estrogen receptor (Homo sapiens) (UniProt P03372); experiment: qHTS assay to identify small molecule agonists of the estrogen receptor alpha (ER-alpha) signaling pathway in the presence of an antagonist (AID 1259383; calls by dose curve; note: top concentration of the series differs between compounds; nearly all actives have a fitted effect of over 15% in size)
Method in brief: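 Agonist-mode confirmation in the presence of the ER antagonist ICI-182,780 at 10.0nM final. Breast-derived VM7Luc4E2 reporter cells were exposed to compounds for 22hr, and ERE-driven luciferase was quantified by luminescence.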

Measured: Potency

Chain of Thyrotropin receptor (Homo sapiens) (P16473 whole entry, looked up): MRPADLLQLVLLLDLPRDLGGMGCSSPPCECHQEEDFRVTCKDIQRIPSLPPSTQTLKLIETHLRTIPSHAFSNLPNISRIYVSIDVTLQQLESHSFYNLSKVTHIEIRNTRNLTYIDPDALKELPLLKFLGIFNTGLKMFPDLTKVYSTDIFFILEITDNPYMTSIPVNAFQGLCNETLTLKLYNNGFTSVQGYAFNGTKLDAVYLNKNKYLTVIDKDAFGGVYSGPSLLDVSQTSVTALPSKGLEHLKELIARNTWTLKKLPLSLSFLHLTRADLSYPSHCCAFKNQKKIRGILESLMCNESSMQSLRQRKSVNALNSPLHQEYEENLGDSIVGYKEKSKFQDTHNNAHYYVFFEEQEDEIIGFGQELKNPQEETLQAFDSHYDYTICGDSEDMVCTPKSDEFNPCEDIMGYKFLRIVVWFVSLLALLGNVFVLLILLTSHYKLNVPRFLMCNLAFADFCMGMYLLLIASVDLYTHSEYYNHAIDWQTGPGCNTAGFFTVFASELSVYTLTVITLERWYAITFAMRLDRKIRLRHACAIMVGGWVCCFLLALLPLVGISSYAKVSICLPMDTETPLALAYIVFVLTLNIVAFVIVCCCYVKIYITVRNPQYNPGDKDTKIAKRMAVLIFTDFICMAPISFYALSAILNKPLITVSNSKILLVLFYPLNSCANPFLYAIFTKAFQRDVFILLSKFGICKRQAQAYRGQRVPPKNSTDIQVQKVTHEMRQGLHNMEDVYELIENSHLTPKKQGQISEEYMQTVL
Chain of Thyrotropin-releasing hormone receptor (Homo sapiens) (P34981 whole entry, looked up): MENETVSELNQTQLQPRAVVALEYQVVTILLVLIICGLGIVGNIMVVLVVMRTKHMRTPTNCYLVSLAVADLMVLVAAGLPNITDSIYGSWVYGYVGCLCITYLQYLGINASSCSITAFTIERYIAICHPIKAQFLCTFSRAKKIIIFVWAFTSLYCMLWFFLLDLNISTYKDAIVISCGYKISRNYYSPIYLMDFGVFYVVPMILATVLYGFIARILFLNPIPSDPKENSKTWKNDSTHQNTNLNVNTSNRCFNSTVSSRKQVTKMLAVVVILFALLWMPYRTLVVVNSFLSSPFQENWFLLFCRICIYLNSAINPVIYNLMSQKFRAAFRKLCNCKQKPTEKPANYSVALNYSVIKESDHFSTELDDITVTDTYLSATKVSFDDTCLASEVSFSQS
Chain of Progesterone receptor (Homo sapiens) (P06401 whole entry, looked up): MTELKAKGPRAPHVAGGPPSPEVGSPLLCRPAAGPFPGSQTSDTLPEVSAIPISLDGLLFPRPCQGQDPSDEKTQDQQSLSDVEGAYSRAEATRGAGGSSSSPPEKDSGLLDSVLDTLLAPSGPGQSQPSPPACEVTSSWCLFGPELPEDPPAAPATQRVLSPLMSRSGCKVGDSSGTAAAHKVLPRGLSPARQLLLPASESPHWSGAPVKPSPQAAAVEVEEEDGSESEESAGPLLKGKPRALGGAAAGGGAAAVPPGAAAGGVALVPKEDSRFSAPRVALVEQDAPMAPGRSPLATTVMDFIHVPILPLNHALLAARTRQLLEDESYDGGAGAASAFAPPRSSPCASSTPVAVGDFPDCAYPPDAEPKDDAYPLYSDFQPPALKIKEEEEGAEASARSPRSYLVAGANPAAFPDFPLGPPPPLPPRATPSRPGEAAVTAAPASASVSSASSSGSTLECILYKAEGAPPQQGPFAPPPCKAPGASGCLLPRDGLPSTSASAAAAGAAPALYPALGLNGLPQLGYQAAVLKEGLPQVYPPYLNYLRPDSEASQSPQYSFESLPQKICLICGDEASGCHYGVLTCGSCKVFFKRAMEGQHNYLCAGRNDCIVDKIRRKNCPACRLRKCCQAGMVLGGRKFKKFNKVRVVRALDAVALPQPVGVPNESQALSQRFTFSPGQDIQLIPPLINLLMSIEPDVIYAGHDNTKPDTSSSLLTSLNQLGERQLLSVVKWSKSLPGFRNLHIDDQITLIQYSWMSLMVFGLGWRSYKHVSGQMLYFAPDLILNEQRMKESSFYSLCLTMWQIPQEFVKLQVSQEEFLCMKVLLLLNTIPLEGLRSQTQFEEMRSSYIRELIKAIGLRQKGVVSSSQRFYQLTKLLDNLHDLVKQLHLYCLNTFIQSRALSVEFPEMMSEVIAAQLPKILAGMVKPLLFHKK
Chain of Nuclear receptor subfamily 1 group I member 2 (Homo sapiens) (O75469 whole entry, looked up): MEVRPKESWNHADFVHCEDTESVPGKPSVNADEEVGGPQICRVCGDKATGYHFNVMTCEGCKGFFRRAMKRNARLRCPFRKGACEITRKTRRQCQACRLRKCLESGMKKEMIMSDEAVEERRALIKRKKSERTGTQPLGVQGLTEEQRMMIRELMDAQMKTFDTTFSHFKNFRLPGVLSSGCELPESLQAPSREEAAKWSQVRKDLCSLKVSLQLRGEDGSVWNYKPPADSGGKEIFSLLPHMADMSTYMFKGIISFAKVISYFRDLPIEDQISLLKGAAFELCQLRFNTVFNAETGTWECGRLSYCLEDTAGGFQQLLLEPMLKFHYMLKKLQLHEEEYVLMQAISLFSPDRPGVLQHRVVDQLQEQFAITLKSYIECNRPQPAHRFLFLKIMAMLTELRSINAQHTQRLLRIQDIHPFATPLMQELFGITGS
Chain of Estrogen receptor (Homo sapiens) (P03372 whole entry, looked up): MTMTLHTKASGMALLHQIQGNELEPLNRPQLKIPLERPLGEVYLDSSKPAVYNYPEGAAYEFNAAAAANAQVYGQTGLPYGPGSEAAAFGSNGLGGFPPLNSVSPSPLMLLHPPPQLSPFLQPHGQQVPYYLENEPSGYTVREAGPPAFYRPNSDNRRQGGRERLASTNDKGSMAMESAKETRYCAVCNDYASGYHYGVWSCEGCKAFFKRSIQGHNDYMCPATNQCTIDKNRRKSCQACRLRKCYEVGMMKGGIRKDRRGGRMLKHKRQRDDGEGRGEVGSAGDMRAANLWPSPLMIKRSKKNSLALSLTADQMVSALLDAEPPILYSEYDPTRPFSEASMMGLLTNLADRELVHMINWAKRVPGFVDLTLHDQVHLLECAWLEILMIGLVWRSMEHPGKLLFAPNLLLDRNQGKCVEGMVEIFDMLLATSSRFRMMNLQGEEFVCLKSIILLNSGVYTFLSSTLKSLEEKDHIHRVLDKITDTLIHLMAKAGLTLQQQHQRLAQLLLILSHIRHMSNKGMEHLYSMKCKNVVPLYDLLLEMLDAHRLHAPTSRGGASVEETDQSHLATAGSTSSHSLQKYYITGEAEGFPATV

Cc1ccc2ccccc2n1
not listed: [20]
inactive: all other assays above

CCO/C=C1\N=C(c2ccccc2)OC1=O
not listed: [8] | [12] | [13] | [19] | [20]
inactive: all other assays above

O=C(O)Cc1c(Cl)ccc(Cl)c1Cl
not listed: [11] | [16] | [20]
inactive: all other assays above

CC1(C)S[C@@H]2[C@H](NC(=O)Cc3ccccc3)C(=O)N2[C@H]1C(=O)O (tested in a mixture with another compound)
not listed: [13] | [19] | [20]
inactive: all other assays above

CC(C)(O)CCCC1=CCC(C=O)CC1 (stereo not given)
not listed: [13] | [19] | [20]
inactive: all other assays above

Cc1cc(N)no1
not listed: [9] | [13] | [19] | [20]
inactive: all other assays above

Cc1ccccc1OCC(=O)O
not listed: [2] | [3] | [4] | [8]
inactive: all other assays above

CCCOc1ccc(C(=O)OCCN(CC)CC)cc1N
not listed: [8] | [20]
inactive: all other assays above

N=C(N)N
not listed: [9] | [20]
inactive: all other assays above

O=C(O)P(=O)(O)O
not listed: [8] | [10] | [20]
inactive: all other assays above

COc1cnc(NS(=O)(=O)c2ccc(N)cc2)nc1
not listed: [8] | [13] | [20]
inactive: all other assays above

CCCCCCCCOCCC#N
not listed: [16] | [20]
inactive: all other assays above

Cc1ccc(N)nc1
not listed: [12] | [13] | [20]
inactive: all other assays above

C=CC(=O)CC
not listed: [8] | [12] | [13] | [20]
inactive: all other assays above

CCCCN=C(N)N=C(N)N
not listed: [12] | [13] | [20]
inactive: all other assays above
